ssDAF12 agonist: S. stercoralis DAF-12 nuclear receptor activators, primary screen, cell-based, luminescence, HEK293, GRIP1 co-expression, lit1-tk-luc. 370,000 tested, 1% active. HEK293 ssDAF-12/GRIP1 lit1-tk-luc reporter; % of 3 µM dafachronic acid response. AID 652126, 2013. activation, % at 6.8 µM;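 active means activation above the mean over all tested compounds plus 3 SD, cut at about 0.9% in these data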;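 further: 0% = DMSO-only wells and 100% = 3 µM delta7-dafachronic acid wells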
Wnt bcat act: Wnt/beta-catenin pathway activators, primary screen, cell-based, plate reader, single point; activation, % at 9.35 µM; AID 743398, 2014; 300,000 tested, 1.2% active; Wnt/beta-catenin reporter cell assay, activator; in the data active means activation above about 30%, passing the limit was not always enough;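 further: 0% = neutral control wells and 100% = positive control wells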
esBAF inh: Bmi1 luciferase reporter increase in mESCs, primary screen, esBAF inhibitor project, mouse ES cells, Bmi1 luciferase knock-in, single point | reporter increase, % at 12.5 µM | 24 h; 100% = twice the neutral-well signal | AID 602393, 2012 | 350,000 tested, 2% active; in the data active means activation above about 40%;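 further: 0% = median of the plate's neutral control wells and 100% = double that signal; a rise in the Bmi1 reporter signal indicates esBAF inhibition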
DAX1 inh: DAX1 (NR0B1) inhibitors on StAR promoter, primary screen, cell-based, luminescence, SF-1 (NR5A1), full-length DAX-1; HEK293T StAR-luciferase reporter, SF-1/DAX-1 repression relief; inhibition, % at 6.8 µM; 370,000 tested, 1.1% active;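 active means inhibition above the mean over all tested compounds plus 3 SD, cut at about 3.6% in these data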;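 further: 0% = DAX-1 cells with DMSO and 100% = cells lacking DAX-1 with DMSO; higher inhibition means more luminescence from relief of DAX-1 repression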
hgDAF-12 ag: H. glycines DAF-12 receptor agonists, primary screen, cell-based, luminescence, HEK293, GAL4 fusion, UAS-luciferase; Nuclear hormone receptor DAF-12 (Heterodera glycines), GAL4 fusion; HEK293 GAL4-hgDAF12 UAS-luciferase reporter, agonist luminescence; normalized to butyrate control; activation, % at 6.8 µM; 370,000 tested, 1.8% active;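 active means activation above a cutoff set at the mean of all screened compounds plus 3 SD, cut at about 10% in these data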;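 further: 0% = DMSO wells and 100% = sodium butyrate wells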
hcDAF-12 act: H. contortus DAF-12 nuclear receptor activators, primary screen, cell-based, luminescence, HEK293, lit1-tk-luc reporter; 370,000 tested, 1.4% active; activation, % at 6.8 µM; HEK293 hcDAF-12 lit1-tk-luc reporter; 0% DMSO, 100% Δ7-dafachronic acid; AID 652067, 2013;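 active means activation above the mean of all tested compounds plus 3 SD, cut at about 5.5% in these data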;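 further: 100% = response to 3 µM Δ7-dafachronic acid high control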
* = called active by the depositor. Shown are actives, neighbours in structure and some others; about 4.2% of the full set was active somewhere.

How did O=C(N/N=C/c1ccccn1)c1cccs1 do in these assays?
ssDAF12 agonist: 1.5*; Wnt bcat act: 2; DAX1 inh: 0; hgDAF-12 ag: 9; hcDAF-12 act: 4

How did O=C(N/N=C/c1ccc(-c2cccc([N+](=O)[O-])c2)o1)c1cccs1 do in these assays?
ssDAF12 agonist: 1.8*; Wnt bcat act: 14; DAX1 inh: -1; hgDAF-12 ag: 5; hcDAF-12 act: 5.7*

How did O=C([C@@H]1[C@@H](CO)[C@@H]2Cn3c(ccc(-c4ccccc4)c3=O)[C@@H]2N1CCC(F)(F)F)N1CCOCC1 do in these assays?
esBAF inh: 1

Results for O=C(Nc1ccc(NC(=O)c2ccccc2Cl)nc1)c1ccco1 ?
ssDAF12 agonist: -1; Wnt bcat act: 9; esBAF inh: 54*; DAX1 inh: 0; hgDAF-12 ag: 4; hcDAF-12 act: 0

Results for Cc1ccc(NC(=O)c2cccs2)cc1 ?
ssDAF12 agonist: 0; Wnt bcat act: -1; esBAF inh: 61*; DAX1 inh: 2; hgDAF-12 ag: 9; hcDAF-12 act: 4

How did Cc1nc2cc(OCc3cc(C(=O)NC(C)c4cnn(C)c4)no3)ccc2s1 (stereo not given) do in these assays?
ssDAF12 agonist: -1; Wnt bcat act: 5; DAX1 inh: -1; hgDAF-12 ag: -2; hcDAF-12 act: -2

Results for C=C(C)CNC(=O)c1ccc2nc(Cc3ccc(OC)cc3)oc2c1 ?
ssDAF12 agonist: -1; Wnt bcat act: 17; esBAF inh: 66*; DAX1 inh: 1; hgDAF-12 ag: 13*; hcDAF-12 act: 3

What do the screens show for `CCOc1ccc(-c2csc(NC(=O)CSC3=NC(=O)CN3C(C)=O)n2)c2ccccc12`?
ssDAF12 agonist: -1; Wnt bcat act: -5; DAX1 inh: -1; hgDAF-12 ag: 11*; hcDAF-12 act: -1

What do the screens show for `O=C(Nc1cccc(Cl)c1)c1ccccc1`?
ssDAF12 agonist: -1; Wnt bcat act: 20; esBAF inh: 42*; DAX1 inh: 0; hgDAF-12 ag: 9; hcDAF-12 act: 0

What do the screens show for `O=S(=O)(NCc1cc(-c2ccc(Cl)cc2)no1)c1ccccc1`?
ssDAF12 agonist: -1; Wnt bcat act: 3; esBAF inh: 7; DAX1 inh: 0; hgDAF-12 ag: 0; hcDAF-12 act: -2

How did CC(=O)N1CCN(c2ccc(NC(=O)c3ccco3)cc2)CC1 do in these assays?
ssDAF12 agonist: 1.9*; Wnt bcat act: 12; esBAF inh: 13; DAX1 inh: 1; hgDAF-12 ag: 9; hcDAF-12 act: 5

How did CCC(=O)N1C[C@H](C)[C@H](OC)CN(C)C(=O)c2cc(NC(=O)COC)ccc2OC[C@H]1C do in these assays?
esBAF inh: -6

What do the screens show for `C[C@H](CO)N1C[C@H](C)[C@@H](CN(C)C(=O)C2CC2)Oc2cc(Br)ccc2S1(=O)=O`?
esBAF inh: -4

How did O=C(OCC(=O)N1CCCc2ccccc21)c1ccccc1[N+](=O)[O-] do in these assays?
ssDAF12 agonist: 0; Wnt bcat act: -2; esBAF inh: 111*; DAX1 inh: 0; hgDAF-12 ag: 3; hcDAF-12 act: 1

How did O=C1Nc2ccccc2N(O)N1c1ccc(S(=O)(=O)Nc2ccccn2)cc1 do in these assays?
ssDAF12 agonist: 0.9*; Wnt bcat act: 0; esBAF inh: -2; DAX1 inh: 1; hgDAF-12 ag: 3; hcDAF-12 act: 3

Results for C[C@@H]1CN([C@@H](C)CO)C(=O)c2cc(-c3cccnc3)cnc2O[C@@H]1CN(C)C(=O)C1CCCCC1 ?
esBAF inh: -1

How did COC(=O)C[C@H]1CC[C@@H]2[C@@H](COc3ccc(NC(=O)c4cccc(OC)c4)cc3C(=O)N2C)O1 do in these assays?
esBAF inh: -3

What do the screens show for `[S-]c1nnc(-c2ccc(Br)cc2)n1-c1ccccc1.[Zn+2]`?
ssDAF12 agonist: 0; Wnt bcat act: 2; esBAF inh: 2; DAX1 inh: 0; hgDAF-12 ag: 2; hcDAF-12 act: 2

What do the screens show for `Cc1ccsc1C(=O)OCc1nc2ccsc2c(=O)[nH]1`?
ssDAF12 agonist: -1; Wnt bcat act: 2; esBAF inh: 14; DAX1 inh: 1; hgDAF-12 ag: 1; hcDAF-12 act: -1

What do the screens show for `Cc1nn(-c2ccccc2)c(C)c1C(=O)Oc1ccccc1`?
ssDAF12 agonist: -1; Wnt bcat act: 14; esBAF inh: 62*; DAX1 inh: 0; hgDAF-12 ag: 0; hcDAF-12 act: 0

Results for COC(=O)c1ccc(N2CCN(CC(=O)c3ccc(-c4ccccc4)cc3)CC2)c([N+](=O)[O-])c1 ?
ssDAF12 agonist: 0; esBAF inh: 48*; DAX1 inh: 0; hgDAF-12 ag: 0; hcDAF-12 act: 4

Results for O=c1[nH]c(-c2cccnc2)nc2sc(-c3ccccc3)cc12 ?
ssDAF12 agonist: -2; Wnt bcat act: 0; DAX1 inh: 1; hgDAF-12 ag: 5; hcDAF-12 act: -1

How did CCC(=O)N1CCN(c2ccc(NC(=O)c3cc4ccccc4o3)cc2Cl)CC1 do in these assays?
ssDAF12 agonist: -3; Wnt bcat act: -1; esBAF inh: -2; DAX1 inh: -4; hgDAF-12 ag: -12; hcDAF-12 act: -5

How did O=C(NCCN1C(=O)S/C(=C\c2cccnc2)C1=O)C1CC(=O)N(Cc2ccco2)C1 (stereo not given) do in these assays?
ssDAF12 agonist: 1.2*; Wnt bcat act: -10; esBAF inh: -1; DAX1 inh: 0; hgDAF-12 ag: 2; hcDAF-12 act: 4

How did COC(=O)CSC(C(=O)Nc1ccc(C)c(C)c1)c1ccccc1 (stereo not given) do in these assays?
ssDAF12 agonist: 0; Wnt bcat act: 35*; esBAF inh: -1; DAX1 inh: -1; hgDAF-12 ag: 3; hcDAF-12 act: 1

What do the screens show for `COc1ccc2nc(SCC(=O)c3ccco3)[nH]c2c1`?
ssDAF12 agonist: -1; Wnt bcat act: 33*; esBAF inh: 36; DAX1 inh: 1; hgDAF-12 ag: 5; hcDAF-12 act: 1

Results for COc1ccc(OC(=O)c2cnn(-c3ccccc3)c2C)cc1 ?
ssDAF12 agonist: 0; esBAF inh: 67*; DAX1 inh: 2; hgDAF-12 ag: 13*; hcDAF-12 act: 3

Results for Cc1ccc(-c2cnn3c(N4CCOCC4)cc(C)nc23)cc1 ?
ssDAF12 agonist: -1; Wnt bcat act: 7; esBAF inh: -29; DAX1 inh: 0; hgDAF-12 ag: 0; hcDAF-12 act: 4

How did Cc1ccc(NC(=O)C2C(=O)N(CCO)C3(C)CC2c2ccccc2O3)cc1 (stereo not given) do in these assays?
ssDAF12 agonist: 0; esBAF inh: 35; DAX1 inh: 1; hgDAF-12 ag: 6; hcDAF-12 act: 0

Screens as filed in PubChem.
